Compound activity from PubChem.
HCV inhibitor: blocks hepatitis C virus. Potency, µM (highest dose often 41.8 µM), inactives show at the top dose activity change, negative = inhibition, usual class: inhibitors. hit rate 3.4% among 340,000. AID 651820. Huh7.5.1 HCVcc-Cre infection, luciferase reporter, 44 h; note: potency is the fitted concentration of half-maximal effect; % is set by controls: 0 for no effect and ±100 for the full control effect
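Infectious HCV cell culture screen: compound-treated cells (1,000/well, pre-plated 4 h) are infected with HCVcc-Cre at roughly 0.5 moi and grown 44 h. Infection is quantified by luciferase signal after 15 min substrate incubation at room temperature.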
AMA1 RON2 block: AMA1-RON2 (P. falciparum) interaction inhibition; AlphaScreen AMA1-biotinylated RON2 peptide binding; Potency, µM (series often up to 58.2 µM), without a hit: at the highest dose activity change, negative = inhibition, hits mostly inhibitors; hit rate 0.2% among 360,000;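 note: potency is the fitted concentration of half-maximal effect; 0% = vehicle wells and -100% = peptide control; nearly all actives have a fitted effect of over 45% in size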
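AMA1 (3D7) with his tag at 25 nM final met compounds first, then biotinylated RON2 peptide at 25 nM; detection used donor plus acceptor beads, 10 µg/mL apiece, read by AlphaScreen after 30 min at room temperature.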
Shiga toxin inh: inhibitors of Shiga toxin in Vero cells | Vero cells, Shiga toxin protein synthesis inhibition reporter | inhibition, % at 38.7 µM | hit rate 9.2% among 290,000 | AID 2315; in the data active = inhibition mostly above about 28%, no sharp cut-off; inactive = mostly below about 43%; note: 0% is about no effect
Pf growth 48h: P. falciparum growth inhibition at 48 hours (one generation) | AID 504832 | Potency, µM (top dose mostly 28.7 µM), for the others: top-dose activity change, negative = inhibition, hits mostly inhibitors | hit rate 5.9% among 310,000 | P. falciparum luciferase growth in erythrocytes, 48 h; note: potency is the fitted concentration of half-maximal effect; % is set by controls: 0 for no effect and ±100 for the full control effect
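Cell-based growth assay: transgenic P. falciparum expressing firefly luciferase, cultured in red cells within RPMI 1640 containing 0.5% w/v Albumax, 24 mM bicarbonate and gentamycin. A drop in luciferase activity indicates inhibition.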
Pf growth 96h: P. falciparum growth inhibition at 96 hours; AID 504834; P. falciparum luciferase reporter growth, 96 h; Potency, µM (highest dose often 28.7 µM), without a hit: at the highest dose activity change, negative = inhibition, hits mostly inhibitors; hit rate 6.9% among 320,000; note: potency is the fitted concentration of half-maximal effect; % is set by controls: 0 for no effect and ±100 for the full control effect
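Compounds incubated with erythrocytes infected by luciferase-expressing P. falciparum (2% hematocrit, 0.05% parasitemia final) for 96 hours, 37 C in 5% CO2. Growth inhibition scored as decreased luciferase luminescence.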
CHX counter: counter-screen hit for Shiga toxin inhibitors, cycloheximide; cell reporter, cycloheximide protein synthesis inhibition counterscreen; max response, %; hit rate 12% among 300,000; in the data active = max response mostly above about 13%, no sharp cut-off; inactive = mostly below about 14%; note: read at 38.3 µM for the half of the compounds with a filed dose; 0% is about no effect
Numbers without * were called inactive; i = inactive; ? = inconclusive; . = not tested or not shown; + = active, no number; [ ] = remark or other dose. Hits are enriched below; roughly 21% of the tested compounds scored in any of these assays. Unless noted, calls come from the whole dose curve; as a rule, active = well fitted curve in the direction sought with a large enough effect; inconclusive = small, poorly fitted or top-dose-only effect, or another doubt; inactive = no such curve, though single readings can be large; an effect the other way counts as inactive or inconclusive.

SMILES	HCV inhibitor	AMA1 RON2 block	Shiga toxin inh	Pf growth 48h	Pf growth 96h	CHX counter
O=C(c1ccc(-c2ccc([N+](=O)[O-])cc2)o1)N1CCCCCCC1	?	0%	.	9%	42%	.
Cn1nc(N)c2ncc(-c3ccc(Cl)cc3)nc21	.	0%	.	.	.	.
COc1ccccc1CNC(=O)Cn1cccc1	0%	3%	-1	-7%	23%	-2
Cc1cc2cc(CCNC(=O)CCc3ccccc3)c(=O)[nH]c2cc1C	-16%	-2%	-8	?	?	-1
CC(C)c1ccc(CN2CCC(Oc3ccc(C(=O)N4CCCC4)cc3)CC2)cc1	?	-12%	-11	6.6µM*	-31%	-3
O=C1c2cccnc2C(=O)N1CNc1ccc(Cl)cc1	-17%	16%	14	39%	7%	-1
COc1ccc(C(=O)N2CCC(C(=O)NC3CC3)CC2)cc1	5%	9%	9	22%	20%	-6
COc1cccc(N2CCN(CC(=O)Nc3ccccc3C(=O)NCc3ccccc3)CC2)c1	?	-13%	.	9.3µM*	?	.
O=C(CSc1ccc(-c2ccccn2)nn1)c1ccccc1	-19%	?	87*	100%	0%	49*
COc1ccc(CNC(=O)c2ccccc2SCC(=O)N2CCCC2)cc1OC	4%	11%	.	-1%	0%	.
COCCCN=C(c1ccco1)n1c(=S)nc(-c2ccco2)n(CCCOC)c1=S	-12%	36%	62*	5%	27%	28*
COc1ccc(C2C(=O)c3ccccc3C2=Nc2ccc(Br)cc2)cc1 (stereo unspecified)	-7%	-19%	11	50%	?	-4
O=C(O)c1ccc(-c2nc(-c3cccc(C(F)(F)F)c3)cs2)cc1	8%	-7%	79	30%	55%	7
COc1ccc(C)cc1Nc1n[n+](C)c(-c2c3ccccc3cc3ccccc23)s1	-5%	-12%	15	?	?	7
C[C@@H]1CN(CCCn2c3ccccc3c3ccccc32)C[C@H](C)N1	.	.	-8	8.5µM*	5.4µM*	-3
C/C=C(\C)C(=O)N1CC2(CC(c3cccc(NC(=O)CC(c4ccccc4)c4ccccc4)c3)=NO2)C[C@H]1C(N)=O (stereo partly specified)	.	.	3	?	8%	-1
CC(C)CNC(=O)Cn1c(=O)c2c(ncn2CC(C)C)n(Cc2ccccc2)c1=O	11µM*	-2%	-2	?	?	7
O=C1C2CCCN2C(=O)N1CCCCN1CCN(c2cccc(Cl)c2)CC1 (stereo unspecified)	?	-8%	-5	-10%	13µM*	-2
CC12CCC(C(=O)Nc3nc4ccc(Br)cc4s3)(OC1=O)C2(C)C (stereo unspecified)	-25%	-1%	94*	22%	?	33*
COc1ccc(CCC(=O)N2CCCSC2=Nc2ccc(C(C)=O)cc2)cc1	29%	-3%	-1	7%	?	21*
CC(=O)Nc1ccc(O)c(-c2nc3ccccc3s2)c1	?	0%	131*	142%	163%	49*
CN(CCc1ccccn1)C(=O)CCc1nnc(CCCc2ccccc2)o1	1%	-10%	73*	-17%	?	45*
Cc1c(C)c2ccc(OCC(=O)NCc3ccccn3)cc2oc1=O	14%	-8%	-7	?	0%	-6
Cc1nnc(-c2cnn(C)c2N)n1CCCN1CCOCC1	5%	40%	-9	?	32%	15
Cc1ccc(S(=O)(=O)Nc2ccccc2C(=O)N2CCN(C)CC2)cc1	19%	-2%	-8	23%	46%	16
SMILES	HCV inhibitor	AMA1 RON2 block	Shiga toxin inh	Pf growth 48h	Pf growth 96h	CHX counter
Cc1cc(C)n(CCC(=O)N2CCc3ccccc32)n1	7%	-3%	-2	14%	9%	-1
CCOc1ccccc1-c1cc(C(=O)Nc2ccc(C(=O)O)cc2)c2ccccc2n1	-2%	16%	-3	?	10µM*	-4
CCOC(=O)c1cc(-c2ccccc2)nn1CCC#N	-5%	-9%	13	?	?	7
C[C@H]1CN([C@@H](C)CO)C(=O)CCCn2nncc2CO[C@H]1CN(C)C(=O)C1CCCCC1	.	7%	.	.	.	.
Cc1ccc(OCCn2cnc3c2c(=O)n(C)c(=O)n3C)cc1	3.5µM*	10%	31	-5%	-11%	-5
Cc1nc(N2CCC(C)CC2)c2c(C)c(C(=O)Nc3ccc(C(F)(F)F)cc3)sc2n1	11µM*	-4%	2	0.21µM*	?	12
O=C(COC(=O)Cc1c(F)cccc1Cl)NCc1ccc2c(c1)OCO2	-10%	20%	.	.	.	.
CC1CCCC(NC(=O)COC(=O)c2ccc3ncsc3c2)C1C (stereo unspecified)	11%	7%	.	-9%	27%	.
O=C(CC1C(=O)NCCN1Cc1cccc(Oc2ccccc2)c1)NCCCn1cccn1 (stereo unspecified)	-1%	-13%	-1	-19%	10µM*	2
CCOc1ccccc1C=NNc1ccc([N+](=O)[O-])cn1	17%	6%	.	.	.	.
Cc1cccc(NC(=S)NC(=O)/C=C/c2ccco2)n1	8%	-5%	121*	.	-13%	48*
c1ccc(-c2ccc3ccccc3n2)cc1	-13%	-2%	.	.	.	.
COc1ccc(COc2cc(-c3cccc(OC)c3)nc3ccc(NC(=O)c4ccccc4)cc23)cc1	?	12%	19	12µM*	12µM*	1
O=C(N/N=C/C=C/c1ccccc1[N+](=O)[O-])c1cccs1	-12%	64%	23	21%	?	30*
CCCN1CCC(=O)N(CCOc2ccccc2)CC1	22%	-6%	4	57%	42%	3
COc1ccc(N/N=C/c2c(C(=O)O)ccc3ccccc23)cc1	?	88%	27*	2.6µM*	7.4µM*	22*
NNC(=O)c1ccc(S(=O)(=O)N2CCc3ccccc32)cc1	3%	157%	29	12µM*	34%	-1
Cc1cc(C=C2C(=O)N(C)C(=O)N(C)C2=O)c(C)n1-c1ccccc1	5%	-1%	53*	15%	?	25*
COC(=O)[C@]1(CC(C)C)N[C@H](c2ccc(-c3ccc(Cl)c(Cl)c3)cc2)[C@@H]2C(=O)N(C)C(=O)[C@@H]21	4%	-12%	.	7.4µM*	4.7µM*	.
Brc1ccc(-c2cn3c(n2)SCC3)cc1	?	-11%	100*	197%	-14%	35*
CCNC(=S)Nc1scc(-c2ccccc2)c1C(=O)OCC	2%	34%	6	-1%	20%	-3
CCc1c(C(=O)N/N=C/c2ccsc2)csc1C	-6%	6%	+	-23%	20%	39*
COc1ccccc1NC(=O)C(C)Sc1nnnn1C (stereo unspecified)	11%	33%	-4	15%	12µM*	2
